# Legend:
# Assay in all cases: DAPPL (digital affinity profiling via proximity ligation, sequencing); 10 mM Tris-HCl pH 7.5, 50 mM NaCl, 1 mM DTT, 4% glycerol, room temperature, 30 min; GST-TFs on glutathione beads, 16-mer random dsDNA library, 0.1% formaldehyde crosslink after washing; high values mean tight binding
# FLI1 = molecular target: T1, FLI1 (Homo sapiens, UniProt Q01543 1-452); conditions: protein: recombinant; tags: N-terminal GST; dsDNA, one strand shown
# T1 sequence: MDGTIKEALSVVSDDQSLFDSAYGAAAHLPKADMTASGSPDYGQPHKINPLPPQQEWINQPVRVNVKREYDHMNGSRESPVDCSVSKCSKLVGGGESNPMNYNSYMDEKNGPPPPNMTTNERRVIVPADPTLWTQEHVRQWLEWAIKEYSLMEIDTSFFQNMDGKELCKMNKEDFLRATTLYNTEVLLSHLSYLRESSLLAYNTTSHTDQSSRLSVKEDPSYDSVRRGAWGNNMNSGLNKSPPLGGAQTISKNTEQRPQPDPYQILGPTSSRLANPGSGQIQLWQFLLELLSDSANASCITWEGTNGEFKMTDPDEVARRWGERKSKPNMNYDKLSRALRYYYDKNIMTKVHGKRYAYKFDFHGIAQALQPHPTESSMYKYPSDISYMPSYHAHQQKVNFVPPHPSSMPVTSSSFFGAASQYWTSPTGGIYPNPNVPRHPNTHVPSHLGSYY
# Procedure, shortened: (§1)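 Human transcription factors fused to GST were expressed in yeast, captured on glutathione beads, given DNA barcodes and pooled with a GST-only negative control. Pools were incubated with 200 nmole of a 16-mer random double-stranded DNA library in Tris/NaCl/DTT/glycerol buffer at room temperature for 30 min. They were then washed, crosslinked with 0.1% formaldehyde, proximity-ligated (BsaI/T4 ligase, 1 h, 37 °C), PCR-amplified and sequenced on an Illumina NextSeq500. Binding signal is each 6-mer's read frequency for a factor divided by its frequency for the GST control.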
# ELK1 = molecular target: T2, ELK1 (Homo sapiens, UniProt P19419 1-428); conditions: protein: recombinant; tags: N-terminal GST; dsDNA, one strand shown
# T2 sequence: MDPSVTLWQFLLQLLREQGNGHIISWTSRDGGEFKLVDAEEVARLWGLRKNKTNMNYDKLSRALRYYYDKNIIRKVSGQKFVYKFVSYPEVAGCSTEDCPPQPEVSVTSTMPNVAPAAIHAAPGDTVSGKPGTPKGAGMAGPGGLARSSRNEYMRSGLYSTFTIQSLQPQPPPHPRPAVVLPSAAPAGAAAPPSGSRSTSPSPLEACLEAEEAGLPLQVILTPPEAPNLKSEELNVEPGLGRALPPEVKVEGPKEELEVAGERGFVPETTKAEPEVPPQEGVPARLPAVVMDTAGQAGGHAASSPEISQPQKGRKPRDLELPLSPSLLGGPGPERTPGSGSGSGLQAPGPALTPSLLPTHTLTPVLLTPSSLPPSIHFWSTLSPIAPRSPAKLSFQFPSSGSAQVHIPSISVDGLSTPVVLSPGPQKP
# Procedure, shortened: as §1
# GABPA = molecular target: T3, GABPA (Homo sapiens, UniProt Q06546 1-454); conditions: protein: recombinant; tags: N-terminal GST; dsDNA, one strand shown
# T3 sequence: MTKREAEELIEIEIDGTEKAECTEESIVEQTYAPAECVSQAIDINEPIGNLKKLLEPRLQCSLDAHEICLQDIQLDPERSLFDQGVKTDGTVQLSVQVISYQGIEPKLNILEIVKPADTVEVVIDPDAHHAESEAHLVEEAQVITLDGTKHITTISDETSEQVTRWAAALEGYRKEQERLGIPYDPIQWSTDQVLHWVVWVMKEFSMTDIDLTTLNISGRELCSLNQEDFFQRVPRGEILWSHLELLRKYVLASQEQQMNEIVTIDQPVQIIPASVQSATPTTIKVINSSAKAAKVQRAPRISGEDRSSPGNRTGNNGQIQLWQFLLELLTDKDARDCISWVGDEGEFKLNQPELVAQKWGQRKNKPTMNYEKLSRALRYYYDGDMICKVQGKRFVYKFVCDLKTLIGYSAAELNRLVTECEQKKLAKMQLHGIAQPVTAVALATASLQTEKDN
# Procedure, shortened: as §1
# ERG = molecular target: T4, ERG (Homo sapiens, UniProt P11308 1-479); conditions: protein: recombinant; tags: N-terminal GST; dsDNA, one strand shown
# T4 sequence: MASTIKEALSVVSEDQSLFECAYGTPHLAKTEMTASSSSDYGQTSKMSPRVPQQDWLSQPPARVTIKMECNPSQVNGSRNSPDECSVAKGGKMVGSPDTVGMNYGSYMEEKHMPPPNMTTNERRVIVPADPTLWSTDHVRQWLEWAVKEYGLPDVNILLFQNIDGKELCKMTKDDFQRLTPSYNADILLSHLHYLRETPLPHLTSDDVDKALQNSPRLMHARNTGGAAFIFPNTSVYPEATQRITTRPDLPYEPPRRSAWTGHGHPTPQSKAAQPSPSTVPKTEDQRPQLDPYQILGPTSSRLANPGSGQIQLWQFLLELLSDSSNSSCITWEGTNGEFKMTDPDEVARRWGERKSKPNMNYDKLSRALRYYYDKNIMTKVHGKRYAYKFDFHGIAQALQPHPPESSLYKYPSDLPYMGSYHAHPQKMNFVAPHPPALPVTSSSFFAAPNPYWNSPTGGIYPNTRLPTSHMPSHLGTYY
# Procedure, shortened: as §1
# ELF1 = ELF1 (Homo sapiens, UniProt P32519 1-619); conditions: protein: recombinant; tags: N-terminal GST; dsDNA, one strand shown
# Procedure, shortened: as §1
# EHF = molecular target: T5, EHF (Homo sapiens, UniProt Q9NZC4 1-300); conditions: protein: recombinant; tags: N-terminal GST; dsDNA, one strand shown
# T5 sequence: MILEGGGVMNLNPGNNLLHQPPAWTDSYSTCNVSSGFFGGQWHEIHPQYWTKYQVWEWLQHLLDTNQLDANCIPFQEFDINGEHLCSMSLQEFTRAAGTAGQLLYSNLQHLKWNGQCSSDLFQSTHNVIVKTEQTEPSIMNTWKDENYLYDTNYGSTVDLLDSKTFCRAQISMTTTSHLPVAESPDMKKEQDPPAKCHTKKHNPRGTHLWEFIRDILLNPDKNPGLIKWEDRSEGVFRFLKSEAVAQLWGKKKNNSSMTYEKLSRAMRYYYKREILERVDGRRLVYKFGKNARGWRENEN
# Procedure, shortened: as §1
# SPI1 = SPI1 (Homo sapiens, UniProt P17947 1-270); conditions: protein: recombinant; tags: N-terminal GST; dsDNA, one strand shown
# Procedure, shortened: as §1
# SPIB = SPIB (Homo sapiens, UniProt Q01892 1-262); conditions: protein: recombinant; tags: N-terminal GST; dsDNA, one strand shown
# Procedure, shortened: as §1
# ELK3 = molecular target: T6, ELK3 (Homo sapiens, UniProt P41970 1-407); conditions: protein: recombinant; tags: N-terminal GST; dsDNA, one strand shown
# T6 sequence: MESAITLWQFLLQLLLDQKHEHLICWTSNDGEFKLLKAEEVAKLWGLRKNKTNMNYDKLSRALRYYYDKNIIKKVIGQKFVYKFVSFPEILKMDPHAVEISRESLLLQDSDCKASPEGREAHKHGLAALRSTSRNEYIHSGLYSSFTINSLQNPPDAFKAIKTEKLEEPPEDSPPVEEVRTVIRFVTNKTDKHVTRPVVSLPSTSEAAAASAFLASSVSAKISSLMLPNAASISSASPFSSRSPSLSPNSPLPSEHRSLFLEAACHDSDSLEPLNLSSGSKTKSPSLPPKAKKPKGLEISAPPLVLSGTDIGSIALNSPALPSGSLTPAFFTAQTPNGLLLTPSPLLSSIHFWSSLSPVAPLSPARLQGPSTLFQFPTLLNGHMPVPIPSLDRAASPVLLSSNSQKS
# Procedure, shortened: as §1
# FEV = molecular target: T7, FEV (Homo sapiens, UniProt Q99581 1-238); conditions: protein: recombinant; tags: N-terminal GST; dsDNA, one strand shown
# T7 sequence: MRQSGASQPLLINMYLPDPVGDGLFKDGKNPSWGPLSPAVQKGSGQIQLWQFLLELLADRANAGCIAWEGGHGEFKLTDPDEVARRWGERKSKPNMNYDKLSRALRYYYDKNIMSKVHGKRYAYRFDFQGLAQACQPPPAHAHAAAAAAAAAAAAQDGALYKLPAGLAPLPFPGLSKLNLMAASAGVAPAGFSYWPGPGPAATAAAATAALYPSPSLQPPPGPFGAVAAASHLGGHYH
# Procedure, shortened: as §1
# ETV5 = ETV5 (Homo sapiens, UniProt P41161 1-510); conditions: protein: recombinant; tags: N-terminal GST; dsDNA, one strand shown
# Procedure, shortened: as §1
# HSF1 = HSF1 (Homo sapiens, UniProt Q00613 1-529); conditions: protein: recombinant; tags: N-terminal GST; chain copies: 3; dsDNA, one strand shown
# Procedure, shortened: as §1
# SPIC = molecular target: T8, SPIC (Homo sapiens, UniProt Q8N5J4 1-248); conditions: protein: recombinant; tags: N-terminal GST; dsDNA, one strand shown
# T8 sequence: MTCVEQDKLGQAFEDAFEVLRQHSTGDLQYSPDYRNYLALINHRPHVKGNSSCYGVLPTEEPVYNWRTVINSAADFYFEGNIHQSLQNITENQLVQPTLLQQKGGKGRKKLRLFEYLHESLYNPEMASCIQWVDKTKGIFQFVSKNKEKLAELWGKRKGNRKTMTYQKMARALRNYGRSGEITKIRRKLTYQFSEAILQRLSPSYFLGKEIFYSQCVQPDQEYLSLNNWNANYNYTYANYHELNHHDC
# Procedure, shortened: as §1
# ELF4 = ELF4 (Homo sapiens, UniProt Q99607 1-663); conditions: protein: recombinant; tags: N-terminal GST; dsDNA, one strand shown
# Procedure, shortened: as §1
# ELK4 = molecular target: T9, ELK4 (Homo sapiens, UniProt P28324-2 1-405); conditions: protein: recombinant; tags: N-terminal GST; dsDNA, one strand shown
# T9 sequence: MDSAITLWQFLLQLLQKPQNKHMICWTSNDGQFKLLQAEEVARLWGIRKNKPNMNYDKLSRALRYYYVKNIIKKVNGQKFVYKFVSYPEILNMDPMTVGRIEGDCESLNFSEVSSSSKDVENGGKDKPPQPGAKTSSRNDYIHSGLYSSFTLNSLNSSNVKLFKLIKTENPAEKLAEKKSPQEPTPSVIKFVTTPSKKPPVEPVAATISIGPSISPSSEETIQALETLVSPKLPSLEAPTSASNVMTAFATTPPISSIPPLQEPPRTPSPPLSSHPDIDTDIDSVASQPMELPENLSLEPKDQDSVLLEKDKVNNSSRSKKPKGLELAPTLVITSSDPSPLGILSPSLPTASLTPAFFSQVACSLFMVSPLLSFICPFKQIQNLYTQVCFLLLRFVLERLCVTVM
# Procedure, shortened: as §1
# ETV2 = molecular target: T10, ETV2 (Homo sapiens, UniProt O00321 1-342); conditions: protein: recombinant; tags: N-terminal GST; dsDNA, one strand shown
# T10 sequence: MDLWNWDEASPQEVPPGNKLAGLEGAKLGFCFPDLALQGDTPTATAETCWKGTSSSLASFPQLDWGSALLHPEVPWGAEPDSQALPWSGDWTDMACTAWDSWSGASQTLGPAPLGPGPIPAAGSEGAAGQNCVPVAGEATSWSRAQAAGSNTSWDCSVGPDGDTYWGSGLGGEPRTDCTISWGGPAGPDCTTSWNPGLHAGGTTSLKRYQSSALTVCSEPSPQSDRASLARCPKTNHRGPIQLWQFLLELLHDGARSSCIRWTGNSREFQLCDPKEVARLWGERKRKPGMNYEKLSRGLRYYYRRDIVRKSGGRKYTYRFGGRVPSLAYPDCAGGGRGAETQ
# Procedure, shortened: as §1
# ELF3 = molecular target: T11, ELF3 (Homo sapiens, UniProt P78545 1-371); conditions: protein: recombinant; tags: N-terminal GST; dsDNA, one strand shown
# T11 sequence: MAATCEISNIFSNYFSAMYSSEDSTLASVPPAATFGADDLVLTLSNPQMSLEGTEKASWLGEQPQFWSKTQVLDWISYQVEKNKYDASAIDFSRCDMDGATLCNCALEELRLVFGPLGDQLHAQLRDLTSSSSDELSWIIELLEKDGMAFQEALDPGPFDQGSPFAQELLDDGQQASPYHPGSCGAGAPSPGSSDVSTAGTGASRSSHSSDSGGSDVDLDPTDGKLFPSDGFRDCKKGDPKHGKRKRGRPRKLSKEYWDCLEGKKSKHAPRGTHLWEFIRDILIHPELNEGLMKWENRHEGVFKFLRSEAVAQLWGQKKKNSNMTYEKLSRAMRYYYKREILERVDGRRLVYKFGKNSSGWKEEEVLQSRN
# Procedure, shortened: as §1
# CRX = CRX (Homo sapiens, UniProt O43186 1-299); conditions: protein: recombinant; tags: N-terminal GST; dsDNA, one strand shown
# Procedure, shortened: as §1
# ETV1 = ETV1 (Homo sapiens, UniProt P50549 1-477); conditions: protein: recombinant; tags: N-terminal GST; dsDNA, one strand shown
# Procedure, shortened: as §1
# Chain of HSF1 (Q00613 whole entry): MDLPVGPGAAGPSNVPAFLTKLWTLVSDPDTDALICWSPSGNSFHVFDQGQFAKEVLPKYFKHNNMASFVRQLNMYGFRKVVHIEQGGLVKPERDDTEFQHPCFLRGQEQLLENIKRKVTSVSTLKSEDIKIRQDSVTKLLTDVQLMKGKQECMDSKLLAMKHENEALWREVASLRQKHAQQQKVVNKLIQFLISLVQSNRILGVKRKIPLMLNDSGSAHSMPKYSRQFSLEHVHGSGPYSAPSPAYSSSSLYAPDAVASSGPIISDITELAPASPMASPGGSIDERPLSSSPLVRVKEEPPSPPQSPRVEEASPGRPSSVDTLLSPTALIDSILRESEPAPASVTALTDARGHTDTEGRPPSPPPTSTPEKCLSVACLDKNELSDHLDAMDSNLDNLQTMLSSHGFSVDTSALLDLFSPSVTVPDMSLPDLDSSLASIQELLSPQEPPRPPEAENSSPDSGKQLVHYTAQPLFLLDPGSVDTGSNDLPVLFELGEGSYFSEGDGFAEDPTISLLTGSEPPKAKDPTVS
# Chain of ETV1 (P50549 whole entry): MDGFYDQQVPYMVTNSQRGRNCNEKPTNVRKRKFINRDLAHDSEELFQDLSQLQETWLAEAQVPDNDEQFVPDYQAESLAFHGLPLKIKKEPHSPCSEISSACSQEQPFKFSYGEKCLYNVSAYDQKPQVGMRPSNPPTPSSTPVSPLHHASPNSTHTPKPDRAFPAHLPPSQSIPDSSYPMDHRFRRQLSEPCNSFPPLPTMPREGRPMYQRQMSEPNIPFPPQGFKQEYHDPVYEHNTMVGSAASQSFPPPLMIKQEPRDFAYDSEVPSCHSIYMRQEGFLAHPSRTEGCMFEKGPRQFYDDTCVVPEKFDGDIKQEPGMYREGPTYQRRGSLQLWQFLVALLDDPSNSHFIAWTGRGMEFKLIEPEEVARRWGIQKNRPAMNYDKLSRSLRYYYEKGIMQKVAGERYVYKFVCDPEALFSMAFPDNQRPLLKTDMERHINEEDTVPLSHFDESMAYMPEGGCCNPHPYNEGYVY
# Chain of ETV5 (P41161 whole entry): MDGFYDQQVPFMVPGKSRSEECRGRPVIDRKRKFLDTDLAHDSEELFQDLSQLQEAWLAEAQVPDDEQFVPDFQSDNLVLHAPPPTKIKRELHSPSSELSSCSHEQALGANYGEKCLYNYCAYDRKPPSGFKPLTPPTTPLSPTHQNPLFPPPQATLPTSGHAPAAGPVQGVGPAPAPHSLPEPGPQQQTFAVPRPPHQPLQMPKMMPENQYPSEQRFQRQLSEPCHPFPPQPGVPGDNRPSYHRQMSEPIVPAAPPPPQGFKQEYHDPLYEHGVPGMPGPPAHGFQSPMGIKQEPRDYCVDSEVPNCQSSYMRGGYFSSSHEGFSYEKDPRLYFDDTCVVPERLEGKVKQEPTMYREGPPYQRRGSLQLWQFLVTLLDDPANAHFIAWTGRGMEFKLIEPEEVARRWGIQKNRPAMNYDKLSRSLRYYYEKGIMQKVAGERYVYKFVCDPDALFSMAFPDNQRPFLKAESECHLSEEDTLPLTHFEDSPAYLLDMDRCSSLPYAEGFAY
# Chain of SPIB (Q01892 whole entry): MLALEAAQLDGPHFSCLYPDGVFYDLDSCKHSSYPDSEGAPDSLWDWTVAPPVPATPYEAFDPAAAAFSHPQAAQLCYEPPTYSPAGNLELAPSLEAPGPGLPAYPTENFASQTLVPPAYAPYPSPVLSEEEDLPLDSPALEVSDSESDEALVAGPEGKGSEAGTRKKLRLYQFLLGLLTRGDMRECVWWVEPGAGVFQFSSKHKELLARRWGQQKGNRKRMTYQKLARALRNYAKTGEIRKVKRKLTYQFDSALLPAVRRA
# Chain of ELF1 (P32519 whole entry): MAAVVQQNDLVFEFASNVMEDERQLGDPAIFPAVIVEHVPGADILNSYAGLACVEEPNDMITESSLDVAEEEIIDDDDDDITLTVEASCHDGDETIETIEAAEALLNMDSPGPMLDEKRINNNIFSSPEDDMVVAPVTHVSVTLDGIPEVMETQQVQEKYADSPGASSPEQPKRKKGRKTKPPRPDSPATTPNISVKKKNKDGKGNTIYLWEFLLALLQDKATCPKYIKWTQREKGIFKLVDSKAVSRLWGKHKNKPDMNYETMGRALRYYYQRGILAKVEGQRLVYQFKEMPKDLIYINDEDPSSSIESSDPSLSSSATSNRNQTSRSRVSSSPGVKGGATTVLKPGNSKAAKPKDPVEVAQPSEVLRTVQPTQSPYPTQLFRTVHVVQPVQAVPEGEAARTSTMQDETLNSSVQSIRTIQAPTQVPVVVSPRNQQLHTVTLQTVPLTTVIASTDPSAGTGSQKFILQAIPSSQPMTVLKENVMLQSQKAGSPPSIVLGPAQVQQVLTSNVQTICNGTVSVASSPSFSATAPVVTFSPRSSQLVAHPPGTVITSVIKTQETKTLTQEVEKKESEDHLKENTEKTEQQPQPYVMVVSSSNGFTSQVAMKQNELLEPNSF
# Chain of CRX (O43186 whole entry): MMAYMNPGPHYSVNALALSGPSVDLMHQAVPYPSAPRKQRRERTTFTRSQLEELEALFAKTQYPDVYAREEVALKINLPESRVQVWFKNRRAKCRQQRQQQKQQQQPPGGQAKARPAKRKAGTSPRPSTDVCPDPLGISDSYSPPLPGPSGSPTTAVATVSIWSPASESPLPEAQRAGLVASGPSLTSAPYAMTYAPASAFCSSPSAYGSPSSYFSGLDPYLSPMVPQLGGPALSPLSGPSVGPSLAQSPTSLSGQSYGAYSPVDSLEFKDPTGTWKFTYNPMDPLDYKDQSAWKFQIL
# Chain of ELF4 (Q99607 whole entry): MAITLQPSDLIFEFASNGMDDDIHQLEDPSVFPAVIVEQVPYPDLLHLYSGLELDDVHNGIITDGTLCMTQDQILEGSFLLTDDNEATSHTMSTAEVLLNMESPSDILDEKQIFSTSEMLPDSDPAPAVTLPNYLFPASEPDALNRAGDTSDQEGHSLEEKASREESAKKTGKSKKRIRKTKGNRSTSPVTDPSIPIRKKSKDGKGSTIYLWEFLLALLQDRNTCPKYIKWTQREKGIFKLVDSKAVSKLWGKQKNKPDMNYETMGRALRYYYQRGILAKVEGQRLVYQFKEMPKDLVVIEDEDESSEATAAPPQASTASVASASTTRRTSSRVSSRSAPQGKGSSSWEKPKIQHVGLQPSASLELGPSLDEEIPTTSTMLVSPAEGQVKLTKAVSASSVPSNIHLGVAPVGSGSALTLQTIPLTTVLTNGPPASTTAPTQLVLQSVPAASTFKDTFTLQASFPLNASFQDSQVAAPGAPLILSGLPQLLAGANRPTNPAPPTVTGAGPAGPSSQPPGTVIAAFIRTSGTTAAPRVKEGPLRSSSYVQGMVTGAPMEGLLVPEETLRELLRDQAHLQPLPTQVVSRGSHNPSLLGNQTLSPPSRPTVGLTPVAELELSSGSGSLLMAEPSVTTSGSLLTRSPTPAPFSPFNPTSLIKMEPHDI
sequence,measurement,setting,value
CGACTC,binding signal,FLI1,"1.37 fold enrichment (6-mer frequency, TF over GST control)"
same,binding signal,ELK1,"1.42 fold enrichment (6-mer frequency, TF over GST control)"
same,binding signal,GABPA,"1.53 fold enrichment (6-mer frequency, TF over GST control)"
same,binding signal,ERG,"1.39 fold enrichment (6-mer frequency, TF over GST control)"
same,binding signal,ELF1,"1.45 fold enrichment (6-mer frequency, TF over GST control)"
same,binding signal,EHF,"1.43 fold enrichment (6-mer frequency, TF over GST control)"
same,binding signal,SPI1,"1.35 fold enrichment (6-mer frequency, TF over GST control)"
same,binding signal,SPIB,"1.56 fold enrichment (6-mer frequency, TF over GST control)"
same,binding signal,ELK3,"1.43 fold enrichment (6-mer frequency, TF over GST control)"
same,binding signal,FEV,"1.42 fold enrichment (6-mer frequency, TF over GST control)"
same,binding signal,ETV5,"1.44 fold enrichment (6-mer frequency, TF over GST control)"
same,binding signal,HSF1,"1.37 fold enrichment (6-mer frequency, TF over GST control)"
same,binding signal,SPIC,"1.64 fold enrichment (6-mer frequency, TF over GST control)"
same,binding signal,ELF4,"1.41 fold enrichment (6-mer frequency, TF over GST control)"
same,binding signal,ELK4,"1.35 fold enrichment (6-mer frequency, TF over GST control)"
same,binding signal,ETV2,"1.34 fold enrichment (6-mer frequency, TF over GST control)"
same,binding signal,ELF3,"1.25 fold enrichment (6-mer frequency, TF over GST control)"
same,binding signal,CRX,"1.31 fold enrichment (6-mer frequency, TF over GST control)"
same,binding signal,ETV1,"1.41 fold enrichment (6-mer frequency, TF over GST control)"

# Reference: paper PMC7862700, “An all-to-all approach to the identification of sequence-specific readers for epigenetic DNA modifications on cytosine”
